Measurements taken from PubChem BioAssay (NCI).
About 79,000 compounds went through this panel and 15% of them were active in at least one assay; those are over-represented in the sample as a whole. Active and inactive are the calls of the source. Rule as the data show it: active = growth inhibition above about 70%; inactive = the rest.

Assay: NCI Yeast Anticancer Drug Screen. Data for the mlh1 rad18 strain (AID 175)
Conditions: S. cerevisiae mlh1 rad18 strain growth inhibition; at 50.0 µM (retest, dose inferred, filed as 5.0); stronger effect = higher value
Procedure, shortened: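 Growth inhibition of the yeast strain was measured after compound exposure and expressed relative to vehicle-treated controls. The strain carries defined defects in DNA damage repair.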

Row | Structure (SMILES) | growth inhibition
1 | O=C(O)/C=C/C(=O)Nc1cccc2ccccc12 | 44% (inactive)
2 | CCCCCN=C(C)C(C)=NCCCCC | 94% (active)
3 | Oc1ccc(N=Nc2ccccc2)c(O)c1.Oc1ccc(N=Nc2ccccc2)c(O)c1.[Cu] | 96% (active)
4 | NNc1c(Cl)cc(Cl)cc1Cl | 97% (active)
5 | C=C1C[C@H](O)[C@H]2C(C[Se]c3ccccc3)C(=O)O[C@@H]2[C@H]2[C@H](C)C(O)C[C@@H]12 (stereo not given in full) | 32% (inactive)
6 | O=C(CBr)Oc1ccc(-c2cccc(Br)c2)cc1 | 99% (active)
7 | CCCCC1=NCCc2c1cc1c([nH]c3ccccc31)c2C | 97% (active)
8 | CCOC(=O)NC(=S)Nc1ccsc1 | 0% (inactive)
9 | CCCCCCCCCCCCCCCCNC(C)c1ccccc1 (stereo not given) | 9% (inactive)
10 | Cc1ccc(C2(O)CC(c3ccc([N+](=O)[O-])o3)=NN2C(=O)COc2ccc(Cl)cc2)cc1 (stereo not given) | 43% (inactive)
11 | CCOC(=O)/C(C#N)=C/c1ccccc1Br | -4% (inactive)
12 | CCCCCCCCCCCCCCCCNCCCCCCCC(=O)O | 66% (inactive)
13 | CC[N+]1(C)CCC(O)(c2ccc(Cl)c(Cl)c2)C(C(=O)c2ccc(Cl)c(Cl)c2)C1 (stereo not given) | 100% (active)
14 | CC(=O)Nc1nnc(-c2coc3ccccc3c2=O)s1 | -4% (inactive)
15 | CCC(C)(C)NCCCCCNc1cc(OC)cc2cccnc12 | 16% (inactive)
16 | CSC(=Nc1ccccc1)/N=C(\SCc1ccccc1)N(C)C | 99% (active)
17 | N=Cc1cc([N+](=O)[O-])ccc1O | 98% (active)
18 | CCCCCCCC(=O)/C=C/c1ccc(C)cc1 | -119% (inactive)
19 | Cc1ccc(S(=O)(=O)N/N=C2/CC[C@H](C(C)(C)C)C[C@@H]2C)cc1 | 98% (active)
20 | Nc1ccc2c(c1)CCc1ccccc1-2 | 45% (inactive)

Row | Structure (SMILES) | growth inhibition
21 | CN(C)CCC(=O)[C@@]1(O)CC[C@H]2[C@@H]3CC=C4C[C@@H](O)CC[C@]4(C)[C@H]3CC[C@@]21C | 68% (inactive)
22 | CC(=O)OC1COC(N2C(=O)C(=O)c3cc(Br)ccc32)C(OC(C)=O)C1OC(C)=O (stereo not given) | 14% (inactive)
23 | Cc1ccc(N2CCN(c3c(N)cncc3Br)CC2)cc1 | -1% (inactive)
24 | O=C(O)c1ccccc1SC(Sc1ccccc1C(=O)O)c1cccc(Cl)c1 | 97% (active)
25 | CC[N+](C)(CC)CCC(=O)/C=C/c1ccccc1 | 46% (inactive)
26 | COc1ccc(C(C)c2cc3c(cc2OC/C(C)=N/NC(N)=O)OCO3)cc1 (stereo not given) | 96% (active)
27 | CN=C(N)N/N=C(\C)c1ccc2c(c1)Cc1cc(Cl)ccc1-2 | 97% (active)
28 | CCCCCCCCN/N=C(/C)CCCCCO | -12% (inactive)
29 | O=[N+]([O-])c1cccc2c(O)cccc12 | 43% (inactive)
30 | O=C1C(=O)c2ccccc2C(O)=C1Sc1ccccc1 | 93% (active)
31 | CC(=O)N(O)c1ccc2c(c1)Cc1cc(F)ccc1-2 | 57% (inactive)
32 | CC12CCC(=O)C=C1CCC1C2CCC2(C)C(c3cnc[nH]3)CCC12 (stereo not given) | 70% (active)
33 | O=C1OC(C2OC(=O)C(=O)C2C(=O)c2ccc(Cl)c(Cl)c2)C(C(=O)c2ccc(Cl)c(Cl)c2)C1=O (stereo not given) | 98% (active)
34 | CC/C(C)=C1\CCC(CN2CCOCC2)C1=O (stereo not given) | 90% (active)
35 | COc1ccc(C2CC(=O)CC(=O)C2)cc1 | 0% (inactive)
36 | Cc1ccc(O)c(C(c2ccc([N+](=O)[O-])cc2)c2cc(C)ccc2O)c1 | 96% (active)
37 | O=C1OS(=O)(=O)c2cc3c(cc21)C1C(C2C3C3(Cl)C(Cl)=C(Cl)C2(Cl)C3(Cl)Cl)C2(Cl)C(Cl)=C(Cl)C1(Cl)C2(Cl)Cl (stereo not given) | 91% (active)
38 | CCOC(=O)C1SC(=S)N(C)C1=O (stereo not given) | 98% (active)
39 | O=C(c1ccc(Cl)c([N+](=O)[O-])c1)c1ccc(Cl)c([N+](=O)[O-])c1 | 96% (active)
40 | Cc1cc[c]([Sn]([Cl])([O][Sn]([Cl])([c]2ccc(C)cc2)[c]2ccc(C)cc2)[c]2ccc(C)cc2)cc1 | 54% (inactive)

Same assay, conditions: S. cerevisiae mlh1 rad18 strain growth inhibition; at 50.0 µM; stronger effect = higher value

Row | Structure (SMILES) | growth inhibition
41 | O=C(O)/C=C/C(=O)Nc1cccc2ccccc12 | 16.8% (inactive)
42 | CCCCCN=C(C)C(C)=NCCCCC | 95% (active)
43 | Oc1ccc(N=Nc2ccccc2)c(O)c1.Oc1ccc(N=Nc2ccccc2)c(O)c1.[Cu] | 97.1% (active)
44 | NNc1c(Cl)cc(Cl)cc1Cl | 99.7% (active)
45 | C=C1C[C@H](O)[C@H]2C(C[Se]c3ccccc3)C(=O)O[C@@H]2[C@H]2[C@H](C)C(O)C[C@@H]12 (stereo not given in full) | 86.5% (active)
46 | O=C(CBr)Oc1ccc(-c2cccc(Br)c2)cc1 | 99.2% (active)
47 | CCCCC1=NCCc2c1cc1c([nH]c3ccccc31)c2C | 56.4% (inactive)
48 | CCOC(=O)NC(=S)Nc1ccsc1 | 29.9% (inactive)
49 | CCCCCCCCCCCCCCCCNC(C)c1ccccc1 (stereo not given) | 98.3% (active)
50 | Cc1ccc(C2(O)CC(c3ccc([N+](=O)[O-])o3)=NN2C(=O)COc2ccc(Cl)cc2)cc1 (stereo not given) | 34.3% (inactive)
51 | CCOC(=O)/C(C#N)=C/c1ccccc1Br | 6.6% (inactive)
52 | CCCCCCCCCCCCCCCCNCCCCCCCC(=O)O | 74.5% (active)
53 | CC[N+]1(C)CCC(O)(c2ccc(Cl)c(Cl)c2)C(C(=O)c2ccc(Cl)c(Cl)c2)C1 (stereo not given) | 99.6% (active)
54 | CC(=O)Nc1nnc(-c2coc3ccccc3c2=O)s1 | 12.1% (inactive)
55 | CCC(C)(C)NCCCCCNc1cc(OC)cc2cccnc12 | 68.8% (inactive)
56 | CSC(=Nc1ccccc1)/N=C(\SCc1ccccc1)N(C)C | 99.3% (active)
57 | N=Cc1cc([N+](=O)[O-])ccc1O | 98.2% (active)
58 | CCCCCCCC(=O)/C=C/c1ccc(C)cc1 | 45% (inactive)
59 | Cc1ccc(S(=O)(=O)N/N=C2/CC[C@H](C(C)(C)C)C[C@@H]2C)cc1 | 76.3% (active)
60 | Nc1ccc2c(c1)CCc1ccccc1-2 | 86.5% (active)

Row | Structure (SMILES) | growth inhibition
61 | CN(C)CCC(=O)[C@@]1(O)CC[C@H]2[C@@H]3CC=C4C[C@@H](O)CC[C@]4(C)[C@H]3CC[C@@]21C | 65.5% (inactive)
62 | CC(=O)OC1COC(N2C(=O)C(=O)c3cc(Br)ccc32)C(OC(C)=O)C1OC(C)=O (stereo not given) | 12.9% (inactive)
63 | Cc1ccc(N2CCN(c3c(N)cncc3Br)CC2)cc1 | 90.8% (active)
64 | O=C(O)c1ccccc1SC(Sc1ccccc1C(=O)O)c1cccc(Cl)c1 | 98% (active)
65 | CC[N+](C)(CC)CCC(=O)/C=C/c1ccccc1 | -47.8% (inactive)
66 | COc1ccc(C(C)c2cc3c(cc2OC/C(C)=N/NC(N)=O)OCO3)cc1 (stereo not given) | 90.3% (active)
67 | CN=C(N)N/N=C(\C)c1ccc2c(c1)Cc1cc(Cl)ccc1-2 | 98.5% (active)
68 | CCCCCCCCN/N=C(/C)CCCCCO | -23.6% (inactive)
69 | O=[N+]([O-])c1cccc2c(O)cccc12 | 73.5% (active)
70 | O=C1C(=O)c2ccccc2C(O)=C1Sc1ccccc1 | 95.5% (active)
71 | CC(=O)N(O)c1ccc2c(c1)Cc1cc(F)ccc1-2 | 96.5% (active)
72 | CC12CCC(=O)C=C1CCC1C2CCC2(C)C(c3cnc[nH]3)CCC12 (stereo not given) | 39.1% (inactive)
73 | O=C1OC(C2OC(=O)C(=O)C2C(=O)c2ccc(Cl)c(Cl)c2)C(C(=O)c2ccc(Cl)c(Cl)c2)C1=O (stereo not given) | 96.2% (active)
74 | CC/C(C)=C1\CCC(CN2CCOCC2)C1=O (stereo not given) | 79.2% (active)
75 | COc1ccc(C2CC(=O)CC(=O)C2)cc1 | 55.5% (inactive)
76 | Cc1ccc(O)c(C(c2ccc([N+](=O)[O-])cc2)c2cc(C)ccc2O)c1 | 91.3% (active)
77 | O=C1OS(=O)(=O)c2cc3c(cc21)C1C(C2C3C3(Cl)C(Cl)=C(Cl)C2(Cl)C3(Cl)Cl)C2(Cl)C(Cl)=C(Cl)C1(Cl)C2(Cl)Cl (stereo not given) | 73.8% (active)
78 | CCOC(=O)C1SC(=S)N(C)C1=O (stereo not given) | 99.4% (active)
79 | O=C(c1ccc(Cl)c([N+](=O)[O-])c1)c1ccc(Cl)c([N+](=O)[O-])c1 | 96.7% (active)
80 | Cc1cc[c]([Sn]([Cl])([O][Sn]([Cl])([c]2ccc(C)cc2)[c]2ccc(C)cc2)[c]2ccc(C)cc2)cc1 | 91.3% (active)
